# Bioassay records deposited in PubChem by National Center for Advancing Translational Sciences (NCATS).
# An excerpt weighted towards active compounds, which were near 6.2% of everything screened.
# ATXN2 expr inh = reduces ATXN2 reporter expression in HEK-293 cells | HEK-293 ATXN2-luciferase reporter, luminescence, 24 h | Potency, µM (titrated, usually from 57 µM), for inactives: top-dose activity change, negative = inhibition, actives largely listed as inhibitors | hit rate 0.72% among 360,000 | AID 1745845; further: on the % scale 0 is the no-effect control and ±100 the full control effect; nearly all actives have a fitted effect of over 55% in size
#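 qHTS (up to 57 uM final) was run with 24 h compound exposure of reporter cells at 37 °C. Each well was multiplexed: SteadyGlo luminescence measured ATXN2-luciferase expression after a fluorogenic Gly-Phe-AFC viability readout (25 uM final).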
# S2 tox = cell viability loss in ATXN counter-screen. hit rate 0.49% among 400,000. S2 cells (HEK-293 line with an ATXN2-luciferase reporter) viability, CellTiter-Fluor protease fluorescence, 24 h. AID 651635. Potency, µM (highest dose often 56.7 µM), most hits filed as cytotoxic; further: nearly all actives have a fitted effect of over 40% in size
# KB-V1 cytotox = kills drug-selected multidrug resistant KB-V1 cells. KB-V1 MDR cells viability, CellTiter-Glo, 72 h. Potency, µM (series often up to 46.1 µM), actives largely listed as cytotoxic. hit rate 3.4% among 400,000. AID 1347076; further: on the % scale 0 is the no-effect control and ±100 the full control effect; nearly all actives have a fitted effect of over 60% in size
#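 In this primary screen, KB-V1 cells overexpressing P-gp are incubated with library compounds (lowest to highest concentration) for 72 h at 37 degrees C before a luminescent ATP viability read.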
# HT1080-NT tox = kills 2HG-producing HT-1080-NT fibrosarcoma cells. Potency, µM (doses to about 46.1 µM), for the others: top-dose activity, negative = less viability, usual class: cytotoxic. HT-1080-NT fibrosarcoma viability, CellTiter-Glo ATP luminescence, 48 h. hit rate 1.6% among 360,000;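 further: NT is the 2HG producing partner of a matched IDH1 knockdown line; 0% = DMSO-treated cells and -100% = media-only wells without cells; nearly all actives have a fitted effect of over 55% in size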
#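 Viability of the 2HG-overproducing fibrosarcoma line after 48 hours of compound exposure at 37 degrees C was determined by luminescence with CellTiter-Glo, and concentration-effect curves were then fitted and categorized.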
# KB-3-1 cytotox = KB-3-1 parental cell cytotoxicity. KB-3-1 viability, CellTiter-Glo ATP luminescence, 72 h. Potency, µM (titrated, usually from 46.1 µM), most hits filed as cytotoxic. hit rate 1.4% among 400,000; further: on the % scale 0 is the no-effect control and ±100 the full control effect; nearly all actives have a fitted effect of over 60% in size
#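 Viability of parental KB-3-1 cells, measured by CellTiter-Glo luminescence, followed a 72 h incubation at 37 °C with pinned compounds in phenol-red-free DMEM containing 10% FBS.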
# HT1080 IDH1KD tx = HT-1080 IDH1 knockdown cell toxicity (counter line); HT-1080 IDH1 knockdown viability, ATP luminescence, 48 h; Potency, µM (top dose mostly 46.1 µM), inactives show top-dose activity, negative = toxicity, actives largely listed as cytotoxic; AID 686971; hit rate 2% among 360,000;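 further: 0% = DMSO wells and -100% = cell-free medium wells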
#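 IDH1KD HT-1080 cells, 750/well, RPMI + 5% FBS; compound pinned after 2 h settling; 48 h, 37 °C; CellTiter-Glo luminescence; % activity normalised to DMSO and no-cell wells; curves fitted, classed by r2 and efficacy.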
# * hit, by the source's call; i = inactive; ? = inconclusive; · = not tested or not shown; ! = not confirmed by another sample; [ ] = another dose, or the depositor's remark. The call rests on the fitted dose curve; in most records, active means well fitted curve in the direction sought with a large enough effect; inconclusive means small, poorly fitted or top-dose-only effect, or another doubt; inactive means no such curve, though single readings can be large; an effect the other way counts as inactive or inconclusive. Potency means the concentration at half of the fitted maximal effect.
SMILES,ATXN2 expr inh,S2 tox,KB-V1 cytotox,HT1080-NT tox,KB-3-1 cytotox,HT1080 IDH1KD tx
O=c1cccc2n1CC1CC2CN(Cc2c(F)cccc2Cl)C1 (stereo not given),10.2%,i,?,10.8%,i,10.5%
CN1CCC(N(C)c2nc(-c3ccccc3)nc3ccccc23)CC1,?,i,i,15.8µM*,i,-1.9%[9.24 µM]
Cc1cc(/C=C/c2cccc3sc(C)[n+](CCCCI)c23)ccc1N(CCCl)CCCl,·,·,i,·,i,·
CC(C)(O)C=CC(=O)[C@](C)(O)[C@H]1[C@H](O)C[C@]2(C)[C@@H]3CC=C4[C@@H](C=C(O)C(=O)C4(C)C)[C@]3(C)C(=O)C[C@@]12C,1.53µM*,·,·,·,·,·
C/C=C(\C)C(=O)N[C@@H](c1ccccc1)[C@@H](O)C(=O)O[C@H]1C[C@@]2(O)[C@@H](OC(=O)c3ccccc3)C3[C@](C)(C(=O)[C@H](O)C(=C1C)C2(C)C)[C@@H](O)C[C@H]1OC[C@@]31OC(C)=O (stereo not given in full),-15.5%,?,i,0.0411µM*,?,0.0058µM*
Cc1cc(N2CCN(C(=O)c3ccco3)CC2)n2nc(-c3cccc(Cl)c3)cc2n1,20µM*,·,?,?,?,?
Cc1ccc(S(=O)(=O)N(C)C[C@H]2Oc3c(NC(=O)Nc4cccc5ccccc45)cccc3C(=O)N([C@@H](C)CO)C[C@@H]2C)cc1,?,?,i,-24.1%,?,?
Nc1nonc1C(=O)N/N=C/c1ccc([N+](=O)[O-])o1,-15.1%[11.3 µM],i,i,?,i,18.4µM*
O[C@H]1CCCC[C@H]1N1CCC(c2ccccc2)CC1,·,i,·,·,·,·
CCN(CC)C(C)C(=O)c1ccccc1 (stereo not given),6.7%,i,·,·,·,·
Cc1cccc(Cn2cc(C=O)c3ccccc32)c1,?,i,i,-10.0%,18.4µM*,?
CC(C)NCC(O)c1ccccc1Cl (stereo not given),2.5%,i,·,·,·,·
N#CC(c1ccccc1)c1cccc(Cl)n1 (stereo not given),-4.2%,?,i,2.2%,i,2.9%
COc1ccc(CC2NCC(O)C2OC(C)=O)cc1 (stereo not given),0.0106µM*,?,0.184µM*,1.84µM*,0.184µM*,0.13µM*
CCCCCCC[n+]1ccc(-c2cc[n+](CCCCCCC)cc2)cc1,-16.2%,i,i,?,?,?
COc1ccc(OC)c(C[C@H](C)N)c1,·,i,·,·,·,·
COc1ccc(-c2nc(CN3C(=O)CN=C(c4ccccc4)c4ccccc43)c(C)o2)cc1OC,-26.0%,?,i,·,i,·
CCCCn1c(O)c(C(C)=NCc2ccc3c(c2)OCO3)c(=O)[nH]c1=O,-22.3%,i,?,-2.5%,i,-0.9%
CCOC(=O)[C@]12Cc3ccccc3[C@H]1N(C)C(=O)c1cc(OC)ccc12,?,·,7.31µM*,?,9.2µM*,?
COc1ccc(-c2nc(CN3C(=O)CN=C(c4ccccc4Cl)c4cc(Cl)ccc43)c(C)o2)cc1OC,-13.8%,?,?,·,?,·
CC(Oc1ccccc1)C(=O)Nc1ccc(C(=O)OCc2cc(=O)n3nc(C4CC4)sc3n2)cc1 (stereo not given),-39.7%,?,?,·,i,·
Fc1ccc(C[n+]2c(-c3ccccc3)cc(-c3ccccc3)cc2-c2ccccc2)cc1,?,?,i,16.4µM*,16.4µM*,18.4µM*
COc1ccccc1NS(=O)(=O)c1cc(NC(=O)c2ccc(Cl)nc2)ccc1N1CCCC1,-30.7%,?,4.11µM*,-1.6%,i,-3.9%
CC[N+]1(CC)CCC(OC(=O)C(O)(c2ccccc2)c2ccccc2)C1 (stereo not given),4.4%,i,·,·,·,·
CC(C)COC(=O)n1c(=O)oc2cc(S(=O)(=O)N3CCCCC3)ccc21,2.0%,i,i,?,?,?
SMILES,ATXN2 expr inh,S2 tox,KB-V1 cytotox,HT1080-NT tox,KB-3-1 cytotox,HT1080 IDH1KD tx
CCCCCCC(=O)N/N=C/c1c(O)n(C(C)CC)c(=S)[nH]c1=O (stereo not given),·,i,i,?,?,14.6µM*
CCOC(=O)[C@]12Cc3cc(OC)ccc3[C@H]1N(Cc1ccccc1)C(=O)c1cc(F)c(F)cc12,-15.2%,i,?,-1.5%,?,-1.1%
O=c1c2ccccc2nc(-c2ccoc2)n1-c1ccccc1Cl,-29.1%,?,16.4µM*,-18.2%,?,?
CCCCCN1C(=O)c2ccccc2[C@@]2(C(=O)OCC)Cc3cc(OC)ccc3[C@@H]12,?,12.6µM*,?,14.6µM*,5.8µM*,11.6µM*
CCC(=NCCc1c[nH]c2ccccc12)c1c(O)n(-c2ccc(C)cc2)c(=O)[nH]c1=O,-4.2%,i,20.6µM*,3.2%,i,-12.4%
CC(=NCCc1c[nH]c2ccccc12)c1c(O)n(Cc2ccccc2)c(=O)[nH]c1=O,?,i,11.6µM*,-26.9%,i,?
S=C=Nc1cccc(C2(N3CCCCC3)CCCCC2)c1,-38.6%,?,i,23.1µM*,i,18.4µM*
O=C(CI)c1ccc(Cl)cc1,·,·,i,·,i,·
COC1=C(C)C(=O)C2=C(C1=O)C(CO)N1C(C#N)C3CC4C(C1C2N1CCOC41)N3C (stereo not given),?,?,0.581µM*,-17.2%,?,0.651µM*
COC12C(COC(N)=O)C3=C(C(=O)C(C)=C(N)C3=O)N1CC1C2N1C (stereo not given),6.31µM*,?,?,?,?,?
c1ccc(CCN2CCCCC2)cc1,·,·,i,·,i,·
COc1cc2nc(CN3CC=C(c4ccccc4)CC3)[nH]c(=O)c2cc1OC,1µM*,i,?,1.4%,7.31µM*,1.1%
Cc1cc2c(s1)NC(=O)CN=C2c1cccs1,2.0%,i,i,-1.8%,i,4.7%
COc1cccc(C(O)c2nc(-c3ccncc3)cs2)c1 (stereo not given),-4.0%,i,?,?,i,-18.5%
CCOC(=O)[C@]12Cc3ccccc3[C@H]1N(Cc1ccccc1)C(=O)c1ccccc12,?,?,?,10.1%,i,6.6%
COc1ccccc1C1SCC(=O)Nc2c1c(C)nn2-c1cccc(C)c1 (stereo not given),-18.4%,i,i,·,i,·
NC(Cc1ccccc1)c1csc(Nc2ccccn2)n1 (stereo not given),-21.0%,?,i,?,i,?
